Reference: PubChem BioAssay (NCATS)
Records with an inconclusive call do not appear. Active and inactive are the calls of the source. Unless noted, the call rests on the fitted dose curve; in most records, active means well fitted curve in either direction with a large enough effect (not every such curve was filed as active); inconclusive means small, poorly fitted or top-dose-only effect, or another doubt; inactive means flat fitted curve, though single readings scatter.

Columns and labels:
[1] = molecular target: Lysosomal acid glucosylceramidase (Homo sapiens) (UniProt P04062); experiment: Glucocerebrosidase-p2 (AID 348; in the data active means potency below about 10 µM; further: potency means the concentration at half of the fitted maximal effect); conditions: purified GBA, blue fluorogenic substrate, 40 min
Lysosomal acid glucosylceramidase (Homo sapiens), sequence (P04062 whole entry, looked up): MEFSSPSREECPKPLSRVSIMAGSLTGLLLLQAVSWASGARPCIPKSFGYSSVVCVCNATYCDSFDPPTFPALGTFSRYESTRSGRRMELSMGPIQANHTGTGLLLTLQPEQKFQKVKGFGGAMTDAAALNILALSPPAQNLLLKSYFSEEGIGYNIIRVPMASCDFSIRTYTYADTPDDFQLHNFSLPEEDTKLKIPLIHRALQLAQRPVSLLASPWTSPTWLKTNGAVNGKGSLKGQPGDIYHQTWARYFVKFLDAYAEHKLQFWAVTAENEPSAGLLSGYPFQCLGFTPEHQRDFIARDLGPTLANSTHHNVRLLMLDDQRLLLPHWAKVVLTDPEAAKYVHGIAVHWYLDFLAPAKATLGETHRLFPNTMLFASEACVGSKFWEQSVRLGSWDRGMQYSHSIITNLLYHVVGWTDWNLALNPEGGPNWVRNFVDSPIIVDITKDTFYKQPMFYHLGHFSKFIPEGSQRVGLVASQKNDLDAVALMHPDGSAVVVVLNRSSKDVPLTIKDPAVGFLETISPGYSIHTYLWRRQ
Method in brief: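 Compounds titrated from 0.6 nM upwards against 0.2 nM enzyme in pH 5.9 citric acid/KH2PO4, taurocholate, tween-20; blue fluorogenic substrate 80 uM, 40 min room temperature, stopped and read Ex 365/Em 440 for AC50.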

[2] = AP1 Signaling Pathway (AID 357); conditions: ME-180 AP-1-bla reporter, EGF-induced, beta-lactamase ratio, 5 h; at 7.69 µM (top of the series) unless noted; further: on the % scale 0 is the no-effect control and ±100 the full control effect
Method in brief: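 AP-1-bla ME-180 cells with beta-lactamase reporter under AP-1 response element, stimulated with EC50 EGF; compounds titrated, 5 hours at 37 degrees Celsius. CCF4 read at 460/530 nm ratio; positive and negative modulators judged by AC50.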

[3] = NFAT Signaling Pathway (AID 444); conditions: Jurkat NFAT-bla M1, carbachol, beta-lactamase ratio, 5 h; at 7.69 µM (top of the series) unless noted;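 further: carbachol stimulus at about its EC50 of 1 µM final; on the % scale 0 is the no-effect control and ±100 the full control effect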
Method in brief: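 Jurkat cells with NFAT-driven β-lactamase reporter and co-expressed M1 receptor, stimulated with carbachol (final 1 uM, ~EC50), compound titration, 5 h at 37 °C. CCF4 loaded 1 h at RT; 460/530 nm ratio gave %activity and AC50.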

[4] = Stat Signaling Pathway (AID 446); conditions: ME-180 SIE beta-lactamase reporter, IL-6 stimulated, 5 h; at 7.69 µM (top of the series) unless noted;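 further: ME-180 cervical cancer cells given 40 pM IL-6 alongside compound; SIE-controlled beta-lactamase reporter measured as 460/530 nm FRET emission ratio; on the % scale 0 is the no-effect control and ±100 the full control effect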
Method in brief: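 Reporter line: ME-180 cervical carcinoma, SIE-beta-lactamase. Treatment: compound with 40 pM IL-6, 5 hrs, 37 C, in low-serum OPTI-MEM with 10 mM HEPES pH 7.3. Detection: 460/530 nm fluorescence.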

[5] = molecular target: Glucocorticoid receptor (Homo sapiens) (UniProt P04150); experiment: GR-GFP Redistribution (AID 450;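 active means compounds whose dose series gives a full or clear partial fitted curve of increased nuclear translocation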; further: potency means the concentration at half of the fitted maximal effect); conditions: U2OS GR-GFP nuclear translocation, laser cytometry, 2 h
Glucocorticoid receptor (Homo sapiens), sequence (P04150 whole entry, looked up, the tested form may be a part): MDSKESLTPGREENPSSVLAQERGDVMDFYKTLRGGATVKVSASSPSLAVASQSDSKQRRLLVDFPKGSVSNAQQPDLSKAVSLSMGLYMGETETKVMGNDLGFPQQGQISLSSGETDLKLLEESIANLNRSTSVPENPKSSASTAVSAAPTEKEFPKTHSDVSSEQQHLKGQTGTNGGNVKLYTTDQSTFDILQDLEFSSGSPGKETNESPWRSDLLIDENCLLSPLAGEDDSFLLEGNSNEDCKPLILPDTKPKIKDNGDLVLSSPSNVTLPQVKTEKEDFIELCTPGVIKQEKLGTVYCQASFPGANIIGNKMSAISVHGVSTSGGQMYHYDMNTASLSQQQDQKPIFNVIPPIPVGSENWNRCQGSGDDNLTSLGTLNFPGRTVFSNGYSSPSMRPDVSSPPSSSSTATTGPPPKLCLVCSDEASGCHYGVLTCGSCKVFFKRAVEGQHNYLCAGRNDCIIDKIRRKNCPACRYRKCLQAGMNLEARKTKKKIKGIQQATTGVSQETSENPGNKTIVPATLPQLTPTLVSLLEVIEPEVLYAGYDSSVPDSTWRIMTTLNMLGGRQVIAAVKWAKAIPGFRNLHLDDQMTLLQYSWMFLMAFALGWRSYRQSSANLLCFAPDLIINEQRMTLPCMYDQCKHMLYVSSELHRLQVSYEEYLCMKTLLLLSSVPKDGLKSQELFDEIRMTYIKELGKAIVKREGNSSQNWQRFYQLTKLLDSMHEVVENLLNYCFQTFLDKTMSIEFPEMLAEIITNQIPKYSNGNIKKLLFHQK

[6] = molecular target: Glucocorticoid receptor (Homo sapiens) (UniProt P04150); experiment: GR-EFC Redistribution (AID 451; calls by dose curve; further: potency means the concentration at half of the fitted maximal effect); conditions: CHO-K1 GR-EFC translocation, beta-gal luminescence, 2 h
Method in brief: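 CHO-K1 cells expressing nuclear EA and GR-ED fragments of b-gal; compounds titrated up to 46 uM final, 2 h at 37 C. GR nuclear translocation read as complemented b-gal luminescence after 1 h RT detection.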

[7] = molecular target: Mitogen-activated protein kinase 10 (Mus musculus) (UniProt Q61831); experiment: JNK3 AlphaScreen Assay (AID 530); conditions: JNK3 lysate, c-Jun phosphorylation; series mostly up to 11.4 µM;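 further: kinase came from lysate of stimulated human HepG2 cells; signal reports phosphorylation of biotinylated GST-cJun 1-79 at Ser73 with 10 µM ATP; on the % scale 0 is the no-effect control and ±100 the full control effect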
Method in brief: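 qHTS format: compounds tested as titrations against IL-1beta/TNF-alpha-activated HepG2 lysate JNK3 with biotin-GST-cJun substrate and 10 uM ATP at room temperature. Loss of anti-phospho-cJun AlphaScreen signal indicates inhibition.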

[8] = molecular target: 3',5'-cyclic-AMP phosphodiesterase 4B (Homo sapiens) (UniProt Q07343); experiment: qHTS Assay for Inhibitors of PDE-IV (AID 607; active means well fitted activation curve with a large enough effect in the main read-out, with a control signal flat, not every such curve was filed as active; further: % of control where 0% means no effect); conditions: HEK293 ACTOne CNG channel cells, membrane potential fluorescence; series mostly up to 22.9 µM
3',5'-cyclic-AMP phosphodiesterase 4B (Homo sapiens), sequence (Q07343 whole entry, looked up): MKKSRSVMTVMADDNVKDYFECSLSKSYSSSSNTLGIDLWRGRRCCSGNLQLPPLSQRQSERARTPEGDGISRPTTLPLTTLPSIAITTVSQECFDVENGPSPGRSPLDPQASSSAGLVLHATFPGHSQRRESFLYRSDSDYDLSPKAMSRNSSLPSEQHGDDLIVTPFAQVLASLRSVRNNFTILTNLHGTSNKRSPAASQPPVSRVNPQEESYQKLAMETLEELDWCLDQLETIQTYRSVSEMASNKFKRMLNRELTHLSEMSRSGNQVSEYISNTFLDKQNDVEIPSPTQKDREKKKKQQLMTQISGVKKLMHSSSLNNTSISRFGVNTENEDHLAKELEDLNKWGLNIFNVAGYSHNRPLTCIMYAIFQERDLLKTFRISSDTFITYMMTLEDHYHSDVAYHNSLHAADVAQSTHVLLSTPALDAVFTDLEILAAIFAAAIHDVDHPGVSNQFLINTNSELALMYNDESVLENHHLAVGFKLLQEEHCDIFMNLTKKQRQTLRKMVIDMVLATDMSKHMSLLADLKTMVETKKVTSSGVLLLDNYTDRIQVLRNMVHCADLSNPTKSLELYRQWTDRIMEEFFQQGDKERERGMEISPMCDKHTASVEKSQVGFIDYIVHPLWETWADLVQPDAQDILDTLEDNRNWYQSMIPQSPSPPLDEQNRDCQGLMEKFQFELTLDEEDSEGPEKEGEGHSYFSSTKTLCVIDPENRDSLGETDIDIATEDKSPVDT
Method in brief: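 Cell-based read-out of cAMP via a modified cyclic nucleotide-gated channel and membrane potential dye (535/590 nm) in HEK293 cells expressing PDE4 endogenously. Compounds tested up to 22.9 uM final; 100 uM RO 20-1724 reference.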

COc1cc2c(cc1O)[C@@H](c1cc(O)c(O)c(OC)c1)[C@@](O)(C(=O)O)[C@@H](CO)[C@@H]2O
inactive: Potency [1] > 11.4 µM | activity change, negative = inhibition [2] 0.0448% | activity change, negative = inhibition [3] -5.96% | activity, negative = inhibition [4] 4.61% | Potency [5] > 46 µM | Potency [6] > 9.22 µM | Potency [7] | Potency [8]

C=CCNS(=O)(=O)c1ncnc2nc[nH]c12
inactive: Potency [1] > 11.4 µM | activity change, negative = inhibition [2] -7.02% | activity change, negative = inhibition [3] -12.1% | activity, negative = inhibition [4] 14.4% | Potency [5] > 46 µM | Potency [6] > 9.22 µM | Potency [7] | Potency [8]

Cc1cc2c(SCc3ccccc3Cl)nc(N)nc2nc1C
inactive: Potency [1] > 11.4 µM | activity change, negative = inhibition [2] -22.2% | activity change, negative = inhibition [3] 15% | activity, negative = inhibition [4] -10.5% | Potency [5] > 46 µM | Potency [6] > 9.22 µM | Potency [7] | Potency [8]

O=C(O)[C@H](Cc1ccccc1)N1C(=O)c2ccccc2C1=O
inactive: Potency [1] > 11.4 µM | activity change, negative = inhibition [2] -3.82% | activity change, negative = inhibition [3] 16.6% | activity, negative = inhibition [4] -2.52% | Potency [5] > 46 µM | Potency [6] > 9.22 µM | Potency [7] | Potency [8]

COc1cc(NCC[C@@H]2CCCCN2)c2ncccc2c1
inactive: Potency [1] > 11.4 µM | activity change, negative = inhibition [2] 28.5% | activity change, negative = inhibition [3] -23.9% | activity, negative = inhibition [4] 13.7% | Potency [5] > 46 µM | Potency [6] > 9.22 µM | Potency [7] | Potency [8]

O=C(O)CCSCc1ccc(I)cc1
inactive: Potency [1] > 11.4 µM | activity change, negative = inhibition [2] 2.76% | activity change, negative = inhibition [3] 1.51% | activity, negative = inhibition [4] 4.16% | Potency [5] > 46 µM | Potency [6] > 9.22 µM | Potency [7] | Potency [8]

C[C@H](OP(=O)(O)O)[C@H](N)C(=O)O
inactive: Potency [1] > 11.4 µM | activity change, negative = inhibition [2] 0.907% | activity change, negative = inhibition [3] 13.7% | activity, negative = inhibition [4] -1.55% | Potency [5] > 46 µM | Potency [6] > 9.22 µM | Potency [7] | Potency [8]

CNC/C(Cl)=N/S(=O)(=O)c1ccc(C)cc1
inactive: Potency [1] > 11.4 µM | activity change, negative = inhibition [2] -4.53% | activity change, negative = inhibition [3] 8.45% | activity, negative = inhibition [4] 2.28% | Potency [5] > 46 µM | Potency [6] > 9.22 µM | Potency [7] | Potency [8]

c1ccc(CN2COc3c(ccc4c5c(ccc34)CN(Cc3ccccc3)CO5)C2)cc1
inactive: Potency [1] > 11.4 µM | activity change, negative = inhibition [2] -0.336% | activity change, negative = inhibition [3] 7.9% | activity, negative = inhibition [4] 8.56% | Potency [5] > 46 µM | Potency [6] > 9.22 µM | Potency [7] | Potency [8]

O=C(O)c1nnsc1-c1ccc(-c2snnc2C(=O)O)cc1
inactive: Potency [1] > 11.4 µM | activity change, negative = inhibition [2] -0.0507% | activity change, negative = inhibition [3] 18.7% | activity, negative = inhibition [4] -0.666% | Potency [5] > 46 µM | Potency [6] > 9.22 µM | Potency [7] | Potency [8]

C[C@@H](N)/C(N)=N/O
inactive: Potency [1] > 11.4 µM | activity change, negative = inhibition [2] -1.61% | activity change, negative = inhibition [3] 6.7% | activity, negative = inhibition [4] 5.63% | Potency [5] > 46 µM | Potency [6] > 9.22 µM | Potency [7] | Potency [8]

O=C(O)/C=C\C=C/c1ccc2c(c1)OCO2
inactive: Potency [1] > 11.4 µM | activity change, negative = inhibition [2] 6.54% | activity change, negative = inhibition [3] 5.9% | activity, negative = inhibition [4] 1.24% | Potency [5] > 46 µM | Potency [6] > 9.22 µM | Potency [7] | Potency [8]

C(=Nc1ccc2c(c1)Cc1ccccc1-2)c1ccccn1
inactive: Potency [1] > 11.4 µM | activity change, negative = inhibition [2] -0.541% | activity change, negative = inhibition [3] 1.45% | activity, negative = inhibition [4] 0.131% | Potency [5] > 46 µM | Potency [6] > 9.22 µM | Potency [7] | Potency [8]

O=CNc1ncn[nH]1
inactive: Potency [1] > 11.4 µM | activity change, negative = inhibition [2] -1.52% | activity change, negative = inhibition [3] -0.432% | activity, negative = inhibition [4] 8.03% | Potency [5] > 46 µM | Potency [6] > 9.22 µM | Potency [7] | Potency [8]

CN1CCN(c2ncc3nc(CCc4ccccc4)c(=O)n(CCC#N)c3n2)CC1
inactive: Potency [1] > 11.4 µM | activity change, negative = inhibition [2] -1.24% | activity change, negative = inhibition [3] -8.66% | activity, negative = inhibition [4] -3.93% | Potency [5] > 9.22 µM | Potency [6] > 46 µM | Potency [7] | Potency [8]

c1nnc(NCNc2nncs2)s1
inactive: Potency [1] > 11.4 µM | activity change, negative = inhibition [2] 12.8% | activity change, negative = inhibition [3] 7.13% | activity, negative = inhibition [4] -7.18% | Potency [5] > 46 µM | Potency [6] > 9.22 µM | Potency [7] | Potency [8]

Nc1nc(N)c(N=Nc2ccc(C(=O)O)c(O)c2)c(N)n1
inactive: Potency [1] > 11.4 µM | activity change, negative = inhibition [2] 2.15% | activity change, negative = inhibition [3] 15.4% | activity, negative = inhibition [4] -2.93% | Potency [5] > 46 µM | Potency [6] > 9.22 µM | Potency [7] | Potency [8]

NC(=O)N/N=C1\CC[C@H](O)C[C@@H]1CC(=O)O
inactive: Potency [1] > 11.4 µM | activity change, negative = inhibition [2] 11.5% | activity change, negative = inhibition [3] 5.67% | activity, negative = inhibition [4] 0.119% | Potency [5] > 46 µM | Potency [6] > 9.22 µM | Potency [7] | Potency [8]

CC(C)=N[C@H](C(=O)O)C(C)(C)S
inactive: Potency [1] > 11.4 µM | activity change, negative = inhibition [2] 10% | activity change, negative = inhibition [3] 3.46% | activity, negative = inhibition [4] 6.64% | Potency [5] > 46 µM | Potency [6] > 9.22 µM | Potency [7] | Potency [8]

NC(=O)NOC[C@@H]1NC(=O)NC1=O
inactive: Potency [1] > 11.4 µM | activity change, negative = inhibition [2] 0.037% | activity change, negative = inhibition [3] 8.44% | activity, negative = inhibition [4] 9.07% | Potency [5] > 46 µM | Potency [6] > 9.22 µM | Potency [7] | Potency [8]

[N-]=[N+]=CC(=O)COC(=O)c1ccccc1
inactive: Potency [1] > 11.4 µM | activity change, negative = inhibition [2] 9.2% | activity change, negative = inhibition [3] 16.5% | activity, negative = inhibition [4] -0.859% | Potency [5] > 46 µM | Potency [6] > 9.22 µM | Potency [7] | Potency [8]

CC(=O)c1ccc(O)c(CN(C2CCCCC2)C2CCCCC2)c1O
inactive: Potency [1] > 11.4 µM | activity change, negative = inhibition [2] -2.68% | activity change, negative = inhibition [3] 16% | activity, negative = inhibition [4] -1.55% | Potency [5] > 46 µM | Potency [6] > 9.22 µM | Potency [7] | Potency [8]

O=C(O)C1C(C(=O)O)C(C(=O)O)C1C(=O)O (stereo unspecified)
inactive: Potency [1] > 11.4 µM | activity change, negative = inhibition [2] -0.701% | activity change, negative = inhibition [3] -1.31% | activity, negative = inhibition [4] 0.791% | Potency [5] > 46 µM | Potency [6] > 9.22 µM | Potency [7] | Potency [8]

C[N@@+]1(CC[N@@+]2(C)CCC[C@H]2c2cccnc2)CCC[C@@H]1c1cccnc1
inactive: Potency [1] > 11.4 µM | activity change, negative = inhibition [2] 28.9% | activity change, negative = inhibition [3] -16.4% | activity, negative = inhibition [4] -5.44% | Potency [5] > 46 µM | Potency [6] > 9.22 µM | Potency [7] | Potency [8]

Cc1ccc(CCCC(=O)O)cc1C
inactive: Potency [1] > 11.4 µM | activity change, negative = inhibition [2] 2.32% | activity change, negative = inhibition [3] 9.24% | activity, negative = inhibition [4] 3.42% | Potency [5] > 46 µM | Potency [6] > 9.22 µM | Potency [7] | Potency [8]

NC(=O)/N=C(\N)NC(=O)c1ccccc1
inactive: Potency [1] > 11.4 µM | activity change, negative = inhibition [2] -2.56% | activity change, negative = inhibition [3] 8.99% | activity, negative = inhibition [4] 2.37% | Potency [5] > 46 µM | Potency [6] > 9.22 µM | Potency [7] | Potency [8]

N[C@@H](CSc1nc2ccccn2c1[N+](=O)[O-])C(=O)O
inactive: Potency [1] > 11.4 µM | activity change, negative = inhibition [2] -2.33% | activity change, negative = inhibition [3] 9.56% | activity, negative = inhibition [4] -1.41% | Potency [5] > 46 µM | Potency [6] > 9.22 µM | Potency [7] | Potency [8]
